G9a block – qHTS Assay for Inhibitors of Histone Lysine Methyltransferase G9a; Histone-lysine N-methyltransferase EHMT2 (Homo sapiens), Q96KQ7; G9a H3K9 monomethylation, AlphaScreen, 2 h; Potency, µM (series often up to 102 µM), actives largely listed as inhibitors; 8.8% of 350,000 active; AID 504332, 2011; also: nearly all actives have a fitted effect of over 75% in size
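Methyltransferase reactions run at room temperature for 2 h (20 nM enzyme, 500 nM biotin-H3K9 peptide, 20 uM SAM) after a 15 min compound preincubation; product detected by AlphaScreen beads and anti-H3K9me1 antibody.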
JMJD2A Tudor inh – qHTS Assay for Inhibitors of JMJD2A-Tudor Domain; AID 504339, 2011; Lysine-specific demethylase 4A (Homo sapiens), O75164; Potency, µM (series often up to 114 µM), hits mostly inhibitors; 4.4% of 390,000 active; AlphaScreen JMJD2A-Tudor / H3K4me3 peptide binding; also: nearly all actives have a fitted effect of over 50% in size
HP1b chromo inh – HTS for Inhibitors of HP1-beta Chromodomain Interactions with Methylated Histone Tails. Potency, µM (top dose mostly 114 µM), hits mostly inhibitors. 0.56% of 390,000 active. Chromobox protein homolog 1 (Homo sapiens), P83916. AlphaScreen HP1-beta / biotin-H3K9me3 peptide binding; also: nearly all actives have a fitted effect of over 70% in size
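AlphaScreen: HP1-beta (50 nM) preformed 30 min with biotin-H3(1-18)K9me3 peptide (50 nM) in PBS pH 7.4, 0.01% Tween-20. Compound added for 30 min at RT, then streptavidin donor/nickel chelate acceptor beads (10 ug/mL) for 30 min.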
L3MBTL1 inh – qHTS Assay for the Inhibitors of L3MBTL1. Lethal(3)malignant brain tumor-like protein 1 (Homo sapiens), Q9Y468. AlphaScreen L3MBTL1–H3K9me1 peptide binding. Potency, µM (highest dose often 57.1 µM), usual class: inhibitors. 0.66% of 230,000 active; also: nearly all actives have a fitted effect of over 60% in size
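Displacement of a biotinylated histone H3(1-15) peptide monomethylated at Lys9 (75 nM) from L3MBTL1 (50 nM) was measured by AlphaScreen after a 30 min room-temperature compound incubation; cefsulodin titration served as intraplate control.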
BAZ2B inh – qHTS Assay for Inhibitors of BAZ2B; AlphaScreen BAZ2B-H3K14Ac peptide displacement; Potency, µM (series often up to 114 µM), most hits filed as inhibitors; 4.4% of 360,000 active; also: nearly all actives have a fitted effect of over 60% in size
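In this displacement format the biotinylated H3(5-23) peptide acetylated at Lys14 serves as ligand at 50 nM, with BAZ2B at 50 nM in PBS pH 7.4 containing 0.01% Tween-20. Donor and acceptor beads are 10 ug/mL final.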
Numbers stand for hits; - = inactive; ? = inconclusive; . = no result given; [ ] = dose if it differs, or a comment. This is a sample that favours compounds with a hit; in the whole collection about 11% have one here. Calls follow the shape of the dose curve; as a rule, active = well fitted inhibition curve with a large enough effect; inconclusive = small, poorly fitted or top-dose-only effect; inactive = no such curve, though single readings can be large or run the other way.

SMILES | G9a block | JMJD2A Tudor inh | HP1b chromo inh | L3MBTL1 inh | BAZ2B inh
Nc1nc(O)c(-c2ccccc2)o1 | -[12.7 µM] | . | . | . | .
CCCCCCn1c(O)c(C=Nc2ccccc2N2CCOCC2)c(=O)[nH]c1=S | - | - | - | - | -
COC1CC(=C(c2cccs2)c2cccs2)C[N+](C)(C)C1 (stereo not given) | -[12.7 µM] | . | . | . | .
CCCCn1c(O)c(/C=N/N2CCOCC2)c(=O)[nH]c1=S | 45µM | - | - | - | -
COc1ccccc1N1CCN(Cc2c(F)cccc2Cl)CC1 | ? | - | - | . | ?
COc1ccccc1N1CCN(Cc2cccc(Br)c2)CC1 | 11µM | 13µM | ? | - | 50µM
COc1ccc(OCC#CCN2CCC(C)CC2)cc1 | 8.9µM | - | 35µM | - | 28µM
COC(=O)/C=C/C(=O)N[C@@H]1CC[C@@]2(O)[C@H]3Cc4ccc(O)c5c4[C@@]2(CCN3CC2CC2)[C@H]1O5 | - | . | . | . | .
CN1C(=O)C(=Cc2cn(CC(=O)N3CCCCC3)c3ccccc23)C(=O)N(C)C1=O | ? | - | - | . | -
CC(=O)Nc1ccc(Nc2c(CCC(C)C)c(C)c(C#N)c3nc4ccccc4n23)cc1 | - | - | - | . | -
CN1C(=O)/C(=C\c2ccc(N3CCCCCC3)cc2)C(=O)NC1=S | 28µM | ? | - | - | ?
Cn1c(=O)oc2cc(S(=O)(=O)N3CCCC(C(=O)N4CCN(c5ccc(Cl)cc5)CC4)C3)ccc21 (stereo not given) | - | - | - | . | -
CN1/C(=C\C=C\C2=[N+](C)c3ccc4ccccc4c3C2(C)C)C(C)(C)c2ccccc21 | 10µM | . | . | 16µM | 4.5µM
O=c1c2ccccc2nc(/C=C/c2ccccc2F)n1-c1cccc(O)c1 | - | - | - | . | -
COc1ccc(NC(=O)C2C3CCC(O3)C2C(=O)O)c(OC)c1 (stereo not given) | 10µM | - | - | - | -
CCOC(=O)c1ccccc1NC(=O)N(Cc1ccc(CC)cc1)Cc1cn[nH]c1-c1ccc(OC)cc1 | - | - | - | . | -
CCOCCSc1nc2c(c(-c3cccs3)c1C#N)CC/C2=C/c1cccs1 | 28µM | - | - | - | -
CCCCN1C(=O)/C(=C/c2ccc(N3CCCCCC3)cc2)C(=O)NC1=S | 18µM | . | . | ? | ?
O=C1NC(=O)N(c2ccc3c(c2)OCO3)C(=O)/C1=C/c1cccs1 | 11µM | - | - | . | -
COc1ccc([C@H]2CC(=O)C=C(c3ccc4c5c(cccc35)CC4)C2)cc1 | -[2.33 µM] | - | - | - | -
Cc1[nH]c2ccc(OCc3ccccc3)cc2c1CCN | 50µM | ? | ? | - | ?
CCn1cc(C(=O)N2CCC3(CC2)OCCO3)c(=O)c2cc(S(=O)(=O)N3CCCC3)ccc21 | -[12.7 µM] | - | - | . | -
COc1ccccc1N1CCN(Cc2ccccc2)CC1 | -[0.501 µM] | 20µM | ? | -[2.29 µM] | 35µM
Cc1cccc(-n2c(C)n[nH]c2=S)c1C | ? | 45µM | - | . | -
O=C(Nc1ccc(Br)cc1C(=O)O)c1ccc2c(c1)C(=O)N(Cc1ccccc1)C2=O | - | 50µM | - | . | ?
SMILES | G9a block | JMJD2A Tudor inh | HP1b chromo inh | L3MBTL1 inh | BAZ2B inh
CCCCn1c(O)c(/C=N/N2CCCCC2c2cccnc2)c(=O)[nH]c1=S (stereo not given) | 8.9µM | - | - | - | -
C#CCOC(C(=O)OCCN(C)C)(c1ccccc1)c1ccccc1 | -[12.7 µM] | . | . | . | .
Cc1[nH]c2c(C(F)(F)F)cccc2c1CCN | - | - | - | -[11.4 µM] | ?
COc1ccccc1N1CCN(Cc2ccc(Br)s2)CC1 | -[12.7 µM] | 0.89µM | ? | - | 50µM
Cc1ccc(-n2c(O)c(/C=N/Nc3ccccc3)c(=O)[nH]c2=O)cc1C | 7.9µM | - | - | - | -
CCC(CC)NC1CCCCC1OC (stereo not given) | ? | 50µM | - | - | ?
